The values below come from PMC7862700, “An all-to-all approach to the identification of sequence-specific readers for epigenetic DNA modifications on cytosine”.

What all share (assay): DAPPL (digital affinity profiling via proximity ligation, sequencing); 10 mM Tris-HCl pH 7.5, 50 mM NaCl, 1 mM DTT, 4% glycerol, room temperature, 30 min; GST-TFs on glutathione beads, 16-mer random dsDNA library, 0.1% formaldehyde crosslink after washing; high values mean tight binding
Common to all, as to conditions: protein: recombinant; tags: N-terminal GST; dsDNA, one strand shown

The target in assay [1] is T1, FLI1 (Homo sapiens, UniProt Q01543 1-452).
T1 sequence: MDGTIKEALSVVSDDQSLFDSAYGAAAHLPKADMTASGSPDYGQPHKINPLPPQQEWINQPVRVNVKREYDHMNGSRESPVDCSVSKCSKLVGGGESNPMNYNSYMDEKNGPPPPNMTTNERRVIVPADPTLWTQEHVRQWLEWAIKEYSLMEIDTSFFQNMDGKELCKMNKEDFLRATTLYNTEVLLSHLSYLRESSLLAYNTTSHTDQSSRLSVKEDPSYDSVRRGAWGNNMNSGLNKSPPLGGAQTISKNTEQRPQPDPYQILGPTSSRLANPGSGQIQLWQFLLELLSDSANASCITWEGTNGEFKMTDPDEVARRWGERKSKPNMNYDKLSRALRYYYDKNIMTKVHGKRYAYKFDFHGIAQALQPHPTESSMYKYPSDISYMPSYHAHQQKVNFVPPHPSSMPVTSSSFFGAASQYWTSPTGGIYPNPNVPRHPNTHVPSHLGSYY
The essentials:
(§1)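 Sequencing on an Illumina NextSeq500 followed washing, crosslinking with 0.1% formaldehyde, proximity ligation (BsaI/T4 ligase, 1 h, 37 °C) and PCR amplification of pools that had been incubated for 30 min at room temperature with 200 nmole of a random double-stranded 16-mer DNA library in Tris/NaCl/DTT/glycerol buffer. Each pool held DNA-barcoded human transcription factors, expressed in yeast as GST fusions and captured on glutathione beads, plus a tag-only sample. Binding signal is a hexamer's read frequency for a factor divided by its frequency in the tag-only sample.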

Assay [2] has as its target T2, ELK1 (Homo sapiens, UniProt P19419 1-428).
T2 sequence: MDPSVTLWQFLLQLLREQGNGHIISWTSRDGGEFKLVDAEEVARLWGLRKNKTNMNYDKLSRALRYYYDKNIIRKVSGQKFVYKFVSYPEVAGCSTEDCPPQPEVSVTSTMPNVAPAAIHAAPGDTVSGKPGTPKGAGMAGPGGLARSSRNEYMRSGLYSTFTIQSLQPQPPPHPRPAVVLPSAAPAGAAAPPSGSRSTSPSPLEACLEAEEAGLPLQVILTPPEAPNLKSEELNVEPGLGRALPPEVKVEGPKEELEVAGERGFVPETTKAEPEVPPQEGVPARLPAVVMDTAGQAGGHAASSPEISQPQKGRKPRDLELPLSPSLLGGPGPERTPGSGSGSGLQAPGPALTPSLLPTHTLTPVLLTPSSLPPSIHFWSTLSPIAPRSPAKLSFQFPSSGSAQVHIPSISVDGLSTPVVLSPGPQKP
The essentials: as §1

For assay [3], the target named is T3, GABPA (Homo sapiens, UniProt Q06546 1-454).
T3 sequence: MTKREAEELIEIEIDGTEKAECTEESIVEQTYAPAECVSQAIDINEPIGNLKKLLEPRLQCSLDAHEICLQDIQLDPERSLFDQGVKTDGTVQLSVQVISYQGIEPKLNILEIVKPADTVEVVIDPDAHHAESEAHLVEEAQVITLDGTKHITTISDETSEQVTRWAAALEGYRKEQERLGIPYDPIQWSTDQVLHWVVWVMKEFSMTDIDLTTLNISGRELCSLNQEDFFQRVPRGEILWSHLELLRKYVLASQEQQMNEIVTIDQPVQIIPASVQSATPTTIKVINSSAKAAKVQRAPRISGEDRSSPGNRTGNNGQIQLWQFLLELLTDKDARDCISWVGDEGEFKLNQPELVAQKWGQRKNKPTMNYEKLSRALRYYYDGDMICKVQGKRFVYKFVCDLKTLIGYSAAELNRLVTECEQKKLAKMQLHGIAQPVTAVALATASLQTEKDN
In outline:
as §1

For assay [4], the target named is T4, ERG (Homo sapiens, UniProt P11308 1-479).
T4 sequence: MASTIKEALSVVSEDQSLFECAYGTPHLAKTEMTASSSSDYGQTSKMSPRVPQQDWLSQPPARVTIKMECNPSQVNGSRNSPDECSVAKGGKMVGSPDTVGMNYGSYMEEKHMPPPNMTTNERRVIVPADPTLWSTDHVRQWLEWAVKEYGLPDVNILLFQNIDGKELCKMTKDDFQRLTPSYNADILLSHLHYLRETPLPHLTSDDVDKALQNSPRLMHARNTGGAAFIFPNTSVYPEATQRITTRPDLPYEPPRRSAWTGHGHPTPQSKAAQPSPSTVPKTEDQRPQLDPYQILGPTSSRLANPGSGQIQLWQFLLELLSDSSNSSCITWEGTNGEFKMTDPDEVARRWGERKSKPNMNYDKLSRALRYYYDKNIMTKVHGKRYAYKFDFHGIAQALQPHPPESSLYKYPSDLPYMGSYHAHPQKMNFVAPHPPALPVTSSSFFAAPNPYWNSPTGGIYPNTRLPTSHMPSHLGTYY
The essentials: as §1

The target of assay [5] is ELF1 (Homo sapiens, UniProt P32519 1-619). In outline: as §1
Assay [6] concerns the target T5, EHF (Homo sapiens, UniProt Q9NZC4 1-300).
T5 sequence: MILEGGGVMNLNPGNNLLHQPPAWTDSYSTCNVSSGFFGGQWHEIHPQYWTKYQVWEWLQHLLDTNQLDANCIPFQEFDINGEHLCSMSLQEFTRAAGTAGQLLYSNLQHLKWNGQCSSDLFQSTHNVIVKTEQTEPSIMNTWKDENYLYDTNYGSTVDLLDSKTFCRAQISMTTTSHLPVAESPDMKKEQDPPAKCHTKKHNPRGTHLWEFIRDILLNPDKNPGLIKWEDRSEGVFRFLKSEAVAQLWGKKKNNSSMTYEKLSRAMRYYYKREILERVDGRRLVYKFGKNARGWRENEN
In outline:
as §1

For assay [7], the target named is SPIB (Homo sapiens, UniProt Q01892 1-262). The essentials: as §1
Assay [8] concerns the target T6, FEV (Homo sapiens, UniProt Q99581 1-238).
T6 sequence: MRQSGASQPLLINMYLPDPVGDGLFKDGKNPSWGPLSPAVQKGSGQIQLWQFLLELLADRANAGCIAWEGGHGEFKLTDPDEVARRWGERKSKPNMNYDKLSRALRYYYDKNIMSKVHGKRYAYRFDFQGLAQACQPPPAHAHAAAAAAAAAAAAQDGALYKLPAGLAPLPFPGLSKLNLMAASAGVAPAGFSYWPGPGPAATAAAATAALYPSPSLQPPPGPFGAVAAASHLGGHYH
In outline:
as §1

Assay [9] deals with ETV5 (Homo sapiens, UniProt P41161 1-510). In outline:
as §1

Assay [10] concerns the target T7, SPIC (Homo sapiens, UniProt Q8N5J4 1-248).
T7 sequence: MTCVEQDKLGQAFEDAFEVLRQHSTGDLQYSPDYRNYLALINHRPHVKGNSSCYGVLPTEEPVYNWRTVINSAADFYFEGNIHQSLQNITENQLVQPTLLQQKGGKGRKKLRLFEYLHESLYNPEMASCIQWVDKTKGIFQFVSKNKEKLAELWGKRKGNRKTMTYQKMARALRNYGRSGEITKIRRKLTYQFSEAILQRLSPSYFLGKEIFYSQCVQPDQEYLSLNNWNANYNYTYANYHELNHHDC
The essentials: as §1

Assay [11] has as its target ELF4 (Homo sapiens, UniProt Q99607 1-663). The essentials:
as §1

Assay [12] deals with T8, ERF (Homo sapiens, UniProt P50548 1-548).
T8 sequence: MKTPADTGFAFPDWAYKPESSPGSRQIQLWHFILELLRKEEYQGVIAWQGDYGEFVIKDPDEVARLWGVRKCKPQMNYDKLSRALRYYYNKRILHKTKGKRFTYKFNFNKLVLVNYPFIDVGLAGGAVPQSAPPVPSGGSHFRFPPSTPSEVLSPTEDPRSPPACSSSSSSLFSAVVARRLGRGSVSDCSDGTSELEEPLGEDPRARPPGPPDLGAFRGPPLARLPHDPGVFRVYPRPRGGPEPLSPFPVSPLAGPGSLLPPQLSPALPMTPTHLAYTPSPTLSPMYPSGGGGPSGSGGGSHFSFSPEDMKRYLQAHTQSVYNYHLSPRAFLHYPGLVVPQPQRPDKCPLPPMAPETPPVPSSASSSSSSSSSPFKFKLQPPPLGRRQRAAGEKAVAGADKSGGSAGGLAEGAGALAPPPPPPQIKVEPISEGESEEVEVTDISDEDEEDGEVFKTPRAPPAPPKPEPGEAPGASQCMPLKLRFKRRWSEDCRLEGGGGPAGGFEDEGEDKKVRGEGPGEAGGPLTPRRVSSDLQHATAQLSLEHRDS
In outline:
as §1

In assay [13] the target is T9, ETS2 (Homo sapiens, UniProt P15036 1-469).
T9 sequence: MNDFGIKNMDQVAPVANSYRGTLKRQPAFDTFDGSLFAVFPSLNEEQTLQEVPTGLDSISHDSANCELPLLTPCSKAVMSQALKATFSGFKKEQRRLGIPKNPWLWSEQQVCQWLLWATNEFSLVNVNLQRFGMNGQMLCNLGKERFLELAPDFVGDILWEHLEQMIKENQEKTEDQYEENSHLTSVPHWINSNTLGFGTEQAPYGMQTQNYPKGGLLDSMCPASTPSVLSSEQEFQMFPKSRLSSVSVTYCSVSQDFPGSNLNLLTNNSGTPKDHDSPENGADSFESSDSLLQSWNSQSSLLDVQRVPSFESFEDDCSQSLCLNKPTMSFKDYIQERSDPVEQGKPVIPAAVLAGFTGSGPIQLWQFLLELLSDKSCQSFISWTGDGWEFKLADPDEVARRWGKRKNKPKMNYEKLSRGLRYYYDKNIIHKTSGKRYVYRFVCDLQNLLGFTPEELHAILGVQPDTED
The essentials: as §1

Assay [14] addresses T10, ELF5 (Homo sapiens, UniProt Q9UKW6-2 1-255).
T10 sequence: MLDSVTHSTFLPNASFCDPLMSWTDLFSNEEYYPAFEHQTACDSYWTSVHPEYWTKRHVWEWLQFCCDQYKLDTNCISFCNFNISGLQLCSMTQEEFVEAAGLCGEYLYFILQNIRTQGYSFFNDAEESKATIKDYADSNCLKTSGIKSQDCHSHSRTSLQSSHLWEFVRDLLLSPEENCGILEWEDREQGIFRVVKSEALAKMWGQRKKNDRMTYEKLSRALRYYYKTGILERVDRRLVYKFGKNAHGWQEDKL
The essentials:
as §1

For assay [15], the target named is T11, ETV3 (Homo sapiens, UniProt P41162-2 1-143).
T11 sequence: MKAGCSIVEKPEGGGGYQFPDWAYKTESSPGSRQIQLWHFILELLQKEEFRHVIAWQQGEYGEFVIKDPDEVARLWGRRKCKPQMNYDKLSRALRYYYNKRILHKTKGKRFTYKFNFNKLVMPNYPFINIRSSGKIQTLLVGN
In outline: as §1

The target in assay [16] is ETV6 (Homo sapiens, UniProt P41212 1-452). In outline:
as §1

ELF1, sequence (P32519 whole entry): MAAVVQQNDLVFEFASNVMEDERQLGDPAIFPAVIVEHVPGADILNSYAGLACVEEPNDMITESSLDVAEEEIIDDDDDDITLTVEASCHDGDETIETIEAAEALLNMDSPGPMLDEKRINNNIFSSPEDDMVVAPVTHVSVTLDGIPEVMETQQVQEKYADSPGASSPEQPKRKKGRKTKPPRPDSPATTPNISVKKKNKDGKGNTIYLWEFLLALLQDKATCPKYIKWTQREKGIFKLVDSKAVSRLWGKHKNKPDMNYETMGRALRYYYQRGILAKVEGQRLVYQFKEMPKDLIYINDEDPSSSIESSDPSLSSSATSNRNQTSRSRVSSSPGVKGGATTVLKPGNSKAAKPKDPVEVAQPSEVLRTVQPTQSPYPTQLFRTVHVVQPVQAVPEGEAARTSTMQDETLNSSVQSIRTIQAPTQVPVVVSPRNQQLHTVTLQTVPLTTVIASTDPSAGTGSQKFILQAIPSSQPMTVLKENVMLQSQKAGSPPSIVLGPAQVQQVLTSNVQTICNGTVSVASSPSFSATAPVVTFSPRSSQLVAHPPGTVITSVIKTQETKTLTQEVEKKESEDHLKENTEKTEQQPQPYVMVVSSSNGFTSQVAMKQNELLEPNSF
ETV6, sequence (P41212 whole entry): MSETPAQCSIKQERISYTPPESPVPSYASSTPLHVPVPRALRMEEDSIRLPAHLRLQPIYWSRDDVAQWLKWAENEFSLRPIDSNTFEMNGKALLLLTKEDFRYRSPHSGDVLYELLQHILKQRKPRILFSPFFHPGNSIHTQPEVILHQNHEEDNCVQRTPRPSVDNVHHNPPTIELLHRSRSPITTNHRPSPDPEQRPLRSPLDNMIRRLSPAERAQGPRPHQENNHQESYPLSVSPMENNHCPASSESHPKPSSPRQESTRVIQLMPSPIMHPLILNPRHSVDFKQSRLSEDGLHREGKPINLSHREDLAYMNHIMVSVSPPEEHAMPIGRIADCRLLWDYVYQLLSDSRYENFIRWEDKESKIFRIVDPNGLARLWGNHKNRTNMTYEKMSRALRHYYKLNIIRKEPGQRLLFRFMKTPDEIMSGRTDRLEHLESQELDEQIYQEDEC
ELF4, sequence (Q99607 whole entry): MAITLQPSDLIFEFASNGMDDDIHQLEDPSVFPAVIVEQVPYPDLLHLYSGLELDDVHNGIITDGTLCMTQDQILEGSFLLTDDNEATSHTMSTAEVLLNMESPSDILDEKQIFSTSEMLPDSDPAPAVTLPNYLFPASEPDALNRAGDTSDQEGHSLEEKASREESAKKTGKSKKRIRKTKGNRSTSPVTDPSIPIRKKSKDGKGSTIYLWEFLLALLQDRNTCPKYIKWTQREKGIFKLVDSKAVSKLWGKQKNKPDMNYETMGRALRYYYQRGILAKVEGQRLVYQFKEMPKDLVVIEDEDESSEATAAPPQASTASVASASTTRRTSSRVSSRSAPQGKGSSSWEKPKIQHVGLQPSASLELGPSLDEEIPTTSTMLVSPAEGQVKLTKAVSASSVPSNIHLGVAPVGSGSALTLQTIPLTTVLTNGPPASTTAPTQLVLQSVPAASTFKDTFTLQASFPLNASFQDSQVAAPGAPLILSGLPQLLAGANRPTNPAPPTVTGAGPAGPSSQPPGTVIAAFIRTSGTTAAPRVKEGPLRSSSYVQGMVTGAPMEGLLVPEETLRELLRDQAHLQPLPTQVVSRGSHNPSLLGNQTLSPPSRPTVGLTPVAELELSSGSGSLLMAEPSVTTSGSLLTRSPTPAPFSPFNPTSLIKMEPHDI
SPIB, sequence (Q01892 whole entry): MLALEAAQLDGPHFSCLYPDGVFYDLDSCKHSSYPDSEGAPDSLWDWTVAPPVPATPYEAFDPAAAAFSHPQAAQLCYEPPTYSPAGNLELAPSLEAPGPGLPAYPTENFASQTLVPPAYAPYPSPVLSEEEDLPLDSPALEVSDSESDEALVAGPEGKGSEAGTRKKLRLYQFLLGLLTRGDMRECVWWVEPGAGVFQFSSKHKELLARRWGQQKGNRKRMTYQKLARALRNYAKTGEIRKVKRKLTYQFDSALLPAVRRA
ETV5, sequence (P41161 whole entry): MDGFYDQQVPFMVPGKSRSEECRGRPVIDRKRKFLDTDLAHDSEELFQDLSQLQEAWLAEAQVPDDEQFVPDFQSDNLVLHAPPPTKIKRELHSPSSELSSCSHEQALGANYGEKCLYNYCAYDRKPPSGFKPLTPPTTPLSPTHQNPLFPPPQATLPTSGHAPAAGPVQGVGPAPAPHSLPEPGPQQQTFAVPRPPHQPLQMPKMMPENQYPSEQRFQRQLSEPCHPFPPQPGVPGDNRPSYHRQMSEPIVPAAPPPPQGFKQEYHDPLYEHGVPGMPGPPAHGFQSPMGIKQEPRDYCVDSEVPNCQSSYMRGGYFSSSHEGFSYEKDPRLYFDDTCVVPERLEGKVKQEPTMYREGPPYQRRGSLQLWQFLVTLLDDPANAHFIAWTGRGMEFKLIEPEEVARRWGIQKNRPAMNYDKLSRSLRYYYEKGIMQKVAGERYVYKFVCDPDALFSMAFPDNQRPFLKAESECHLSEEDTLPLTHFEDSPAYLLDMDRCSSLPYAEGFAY

On to AGCAAC, for which the binding signal in assay [1] is 1 fold enrichment (6-mer frequency, TF over GST control); in assay [2], 1.03 fold enrichment (6-mer frequency, TF over GST control); in assay [3], 1.06 fold enrichment (6-mer frequency, TF over GST control); in [4] it was 1.06 fold enrichment (6-mer frequency, TF over GST control); in [5], 1.08 fold enrichment (6-mer frequency, TF over GST control); in [6], 1.15 fold enrichment (6-mer frequency, TF over GST control). Further, the binding signal was 1.08 fold enrichment (6-mer frequency, TF over GST control) in assay [7]; 1.08 fold enrichment (6-mer frequency, TF over GST control) in assay [8]; 1.06 fold enrichment (6-mer frequency, TF over GST control) in assay [9]; 1.11 fold enrichment (6-mer frequency, TF over GST control) in assay [10]; 1.1 fold enrichment (6-mer frequency, TF over GST control) in assay [11]; 1.11 fold enrichment (6-mer frequency, TF over GST control) in [12]. Moreover, the binding signal in [13] was 1.11 fold enrichment (6-mer frequency, TF over GST control); in assay [14], 1.07 fold enrichment (6-mer frequency, TF over GST control); in assay [15], 1.04 fold enrichment (6-mer frequency, TF over GST control); in assay [16] it was 1.06 fold enrichment (6-mer frequency, TF over GST control).
